Measured values reported in PubChem BioAssay (NCATS).
Records with an inconclusive call do not appear. Activity calls are given as the source filed them. Unless noted, calls follow the shape of the dose curve; as a rule, active = well fitted curve in the direction sought with a large enough effect; inconclusive = small, poorly fitted or top-dose-only effect, or another doubt; inactive = no such curve, though single readings can be large; an effect the other way counts as inactive or inconclusive.

What was measured:
[1] = Cell Viability - Mesenchymal (AID 546);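 also: cells exposed to compound for 40 hours before reading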
Outline: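 AC50 values reflect the drop in intracellular ATP in a human kidney mesenchymal line derived from normal glomeruli. Treatment lasts 40 hr at 37 °C in complete medium, and the signal comes from CellTiter-Glo luminescence.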

[2] = Cellular Toxicity (caspase-3) HepG2 (AID 654);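 also: cells exposed to compound for 16 hours before reading; 0% = DMSO alone and 100% = caspase signal from 100 µM tamoxifen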
Outline: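 HepG2 cells (1500/well) were treated 16 h at 37 °C in complete medium, then caspase 3/7 activity was read by Caspase-Glo luminescence. Data were normalized to DMSO and 100 uM tamoxifen; AC50 came from Hill-equation fits of qHTS concentration-response.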

[3] = Cellular Toxicity (caspase-3) Jurkat (AID 655); details: Jurkat caspase-3 activation, luminescence, DMSO = 0%, tamoxifen = 100%; at 92.2 µM (top of the series);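 also: cells exposed to compound for 16 h at 37 °C before reading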
Outline: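 qHTS in human Jurkat T-cell leukemia line: 16 hr compound treatment at 37 °C, caspase-3/7 activity measured by Caspase-Glo luminescence. AC50 derived from Hill equation.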

[4] = Cellular Toxicity (caspase-3) HUV-EC-C (AID 656)
Outline: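 Concentration-dependent caspase 3/7 induction was assessed in HUV-EC-C cells exposed for 16 hours. Data scaled between DMSO and tamoxifen (100 uM) controls.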

[5] = Cellular Toxicity (caspase-3) SHSY5Y (AID 657)
Outline: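 Readout: caspase-cleaved peptide-aminoluciferin substrate driving luciferase light in SH-SY5Y neuroblastoma cells after 16 h treatment. Response normalized to DMSO and 10 uM staurosporine controls.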

[6] = Cellular Toxicity (caspase-3) BJ (AID 658);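 also: 0% = DMSO basal and 100% = 10 µM staurosporine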
Outline: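 Readout: Caspase-Glo 3/7 luminescence increase in BJ cells after 16 hr treatment at 37 °C. Staurosporine and tamoxifen served as positive controls; AC50 values came from Hill modelling of data normalized to DMSO and 10 uM staurosporine.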

[7] = Cellular Toxicity (caspase-3) MRC-5 (AID 659);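 also: 0% = DMSO basal and 100% = 10 µM staurosporine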
Outline: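 Concentration-dependent caspase 3/7 activation is measured in human normal lung fibroblasts (MRC-5) following 16-hour treatment. AC50 values come from standard Hill-equation modeling of luminescence normalized to DMSO and 10 uM staurosporine.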

[8] = Cellular Toxicity (caspase-3) SK-N-SH (AID 661);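 also: 0% = DMSO basal and 100% = 10 µM staurosporine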
Outline: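 Human SK-N-SH neuroblastoma cells, 1500/well, were exposed to compounds for 16 hours at 37 °C. Caspase-Glo 3/7 luminescence was normalized to DMSO (basal) and 10 uM staurosporine (100%), and AC50 came from a Hill fit.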

[9] = Cellular Toxicity (caspase-3) H-4-II-E (AID 663); details: Potency: caspase-3 activation;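 also: cells exposed to compound for 16 hr before readout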
Outline: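 Apoptosis induction is scored as increased luminescence from caspase 3/7 substrate cleavage in rat hepatoma H-4-II-E cells exposed to compound for 16 hr. Activity is scaled between DMSO and 100 uM tamoxifen.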

[10] = Cellular Toxicity (caspase-3) Hek293 (AID 664);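 also: cells exposed to compound for 16 h at 37 °C before readout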
Outline: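 HEK293 cells in complete medium treated 16 h at 37 °C, then Caspase-Glo 3/7 luminescence read after 20 min at room temperature. Normalized to DMSO and 100 uM tamoxifen; AC50 from Hill fit of concentration-response.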

[11] = Cellular Toxicity (caspase-3) N2a (AID 665);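 also: compound exposure lasted 16 h at 37 °C before readout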
Outline: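 Mouse N2a neuroblastoma cells, 1500 per well, treated 16 h at 37 °C in complete medium; caspase-3/7 activity by Caspase-Glo luminescence after 1 h. Normalized to DMSO and 10 uM staurosporine; AC50 from Hill fits.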

[12] = Cellular Toxicity (caspase-3) NIH 3T3 (AID 666);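 also: 0% = DMSO basal and 100% = 100 µM tamoxifen stimulation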
Outline: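 Mouse NIH 3T3 fibroblasts (1000/well) treated 16 h at 37 C; caspase-3/7 activity measured by Caspase-Glo 3/7 luminescence after 20 min. Normalized to DMSO and 100 uM tamoxifen; AC50 from Hill fits.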

[13] = Cellular Toxicity (caspase-3) Renal Proximal Tubule (AID 667);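 also: cells exposed to compound for 16 hours at 37 °C before detection; 0% = DMSO basal and 100% = 10 µM staurosporine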
Outline: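 Caspase-Glo 3/7 read-out, rat primary kidney proximal tubule cells. Compound exposure 16 h, 37 °C; detection after 1 h at RT. Activity scaled to DMSO and 10 uM staurosporine.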

[14] = molecular target: Cytochrome P450 3A4 (Homo sapiens) (UniProt P08684); experiment: qHTS Assay for Inhibitors and Substrates of Cytochrome P450 3A4 (AID 884); also: % is scaled to controls: 0 for no effect and ±100 for the full control effect; nearly all actives have a fitted effect of over 50% in size
Outline: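 20 nM human CYP3A4 with 25 uM Luciferin-PPXE (at KM) in 200 mM KPO4, preincubated 10 min with compound; NADPH regeneration started a 60 min RT reaction. Luciferin detected by luminescence, normalized to 57 uM ketoconazole as full inhibition.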

[15] = molecular target: Guanine nucleotide-binding protein G(i) subunit alpha-1 (Homo sapiens) (UniProt P63096); experiment: qHTS Assay for Inhibitors of RGS12 GoLoco Motif Activity (Green Fluorophore) (AID 879);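 also: 0% = labeled peptide with Gαi1 and full inhibition = labeled peptide alone without protein; negative values mean loss of peptide binding seen as reduced polarization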
Outline: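 Fluorescence polarization assay: 50 nM Gαi1 with 10 nM FITC-labeled RGS12 GoLoco peptide in 10 mM Tris pH 7.5, 150 mM NaCl, 0.1 mM GDP, 0.05% NP40, 10 min at room temperature with compound.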

[16] = qHTS Assay for Identification of Small Molecule Antagonists for NFkB Signaling Pathway (AID 895; active = well fitted inhibition curve with a large enough effect in the signal ratio, with a control signal flat, not every such curve was filed as active; the % refers to the signal ratio; also: % is scaled to controls: 0 for no effect and ±100 for the full control effect)
Outline: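 Beta-lactamase reporter read-out (460 and 530 nm emission ratio, 405 nm excitation, 2 hrs substrate loading RT) after 5 hr stimulation with 10 pM TNF alpha in compound-treated NFkB-bla ME-180 cells in low-serum medium.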

[17] = molecular target: Cytochrome P450 3A4 (Homo sapiens) (UniProt P08684); experiment: qHTS Assay for Activators of Cytochrome P450 3A4 (AID 885); also: nearly all actives have a fitted effect of over 65% in size
Outline: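 Steps: enzyme/substrate mix dispensed; compound added, 10 min RT; NADPH regeneration solution added, 60 min RT; luciferin detection buffer stops reaction; 20 min later luminescence measured.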

[18] = molecular target: Cytochrome P450 2C9 (Homo sapiens) (UniProt P11712); experiment: qHTS Assay for Inhibitors and Substrates of Cytochrome P450 2C9 (AID 883); also: nearly all actives have a fitted effect of over 60% in size; also: potency is read from the fitted curve at half-maximal effect
Outline: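 Turnover of Luciferin-H (100uM, KM) by 10nM human CYP2C9 was measured over 60 min at 37C with NADPH regeneration; inhibitors and some substrates reduce luminescence. Data normalized to sulphaphenazole 57uM.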

[19] = molecular target: Cytochrome P450 2C19 (Homo sapiens) (UniProt P33261); experiment: qHTS Assay for Inhibitors and Substrates of Cytochrome P450 2C19 (AID 899); details: recombinant CYP2C19, luciferin-H EGE luminescence; also: potency is read from the fitted curve at half-maximal effect; nearly all actives have a fitted effect of over 60% in size
Outline: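 Reactions contain 5nM enzyme, 10uM Luciferin-H EGE (KM) and 50mM KPO4; compound preincubates 10 min at 37C, NADPH regeneration starts turnover for 60 min. Luminescence after detection reagent gives activity.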

Chain of Cytochrome P450 3A4 (Homo sapiens) (P08684 whole entry, looked up): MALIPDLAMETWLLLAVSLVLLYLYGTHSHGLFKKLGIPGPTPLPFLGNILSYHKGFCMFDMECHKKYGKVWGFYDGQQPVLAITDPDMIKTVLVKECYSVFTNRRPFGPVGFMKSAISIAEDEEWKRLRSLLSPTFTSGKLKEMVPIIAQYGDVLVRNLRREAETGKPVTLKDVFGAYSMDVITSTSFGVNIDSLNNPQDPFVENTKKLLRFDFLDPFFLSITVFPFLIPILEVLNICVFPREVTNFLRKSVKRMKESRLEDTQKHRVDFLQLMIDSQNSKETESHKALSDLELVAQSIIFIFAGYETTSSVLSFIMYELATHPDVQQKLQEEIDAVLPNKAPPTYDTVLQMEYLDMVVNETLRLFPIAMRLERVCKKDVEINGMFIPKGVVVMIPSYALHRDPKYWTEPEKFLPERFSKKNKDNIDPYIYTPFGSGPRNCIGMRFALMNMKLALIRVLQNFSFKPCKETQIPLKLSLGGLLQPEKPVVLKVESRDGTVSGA
Chain of Guanine nucleotide-binding protein G(i) subunit alpha-1 (Homo sapiens) (P63096 whole entry, looked up): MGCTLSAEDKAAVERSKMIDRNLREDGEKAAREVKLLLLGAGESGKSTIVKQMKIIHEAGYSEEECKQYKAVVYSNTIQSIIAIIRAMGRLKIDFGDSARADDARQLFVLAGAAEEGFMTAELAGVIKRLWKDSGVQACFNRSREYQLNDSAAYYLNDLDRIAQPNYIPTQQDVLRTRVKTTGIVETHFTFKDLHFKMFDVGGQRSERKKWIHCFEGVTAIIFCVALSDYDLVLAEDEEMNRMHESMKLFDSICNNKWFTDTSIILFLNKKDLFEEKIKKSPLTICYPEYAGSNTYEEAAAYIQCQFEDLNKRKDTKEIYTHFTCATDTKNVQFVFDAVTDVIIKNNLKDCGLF
Chain of Cytochrome P450 2C9 (Homo sapiens) (P11712 whole entry, looked up): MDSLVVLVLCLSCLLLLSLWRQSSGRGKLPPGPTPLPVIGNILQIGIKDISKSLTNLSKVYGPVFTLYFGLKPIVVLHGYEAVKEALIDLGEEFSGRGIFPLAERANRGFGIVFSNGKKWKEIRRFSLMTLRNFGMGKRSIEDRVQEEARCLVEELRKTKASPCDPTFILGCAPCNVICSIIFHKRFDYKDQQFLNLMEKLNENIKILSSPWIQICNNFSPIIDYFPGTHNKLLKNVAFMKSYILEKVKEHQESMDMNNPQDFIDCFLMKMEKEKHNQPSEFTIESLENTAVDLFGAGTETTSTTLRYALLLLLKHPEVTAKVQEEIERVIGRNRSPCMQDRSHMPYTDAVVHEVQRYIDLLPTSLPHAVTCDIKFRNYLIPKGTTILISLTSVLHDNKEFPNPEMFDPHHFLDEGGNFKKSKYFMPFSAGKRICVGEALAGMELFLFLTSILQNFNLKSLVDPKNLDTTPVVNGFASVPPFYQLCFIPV
Chain of Cytochrome P450 2C19 (Homo sapiens) (P33261 whole entry, looked up): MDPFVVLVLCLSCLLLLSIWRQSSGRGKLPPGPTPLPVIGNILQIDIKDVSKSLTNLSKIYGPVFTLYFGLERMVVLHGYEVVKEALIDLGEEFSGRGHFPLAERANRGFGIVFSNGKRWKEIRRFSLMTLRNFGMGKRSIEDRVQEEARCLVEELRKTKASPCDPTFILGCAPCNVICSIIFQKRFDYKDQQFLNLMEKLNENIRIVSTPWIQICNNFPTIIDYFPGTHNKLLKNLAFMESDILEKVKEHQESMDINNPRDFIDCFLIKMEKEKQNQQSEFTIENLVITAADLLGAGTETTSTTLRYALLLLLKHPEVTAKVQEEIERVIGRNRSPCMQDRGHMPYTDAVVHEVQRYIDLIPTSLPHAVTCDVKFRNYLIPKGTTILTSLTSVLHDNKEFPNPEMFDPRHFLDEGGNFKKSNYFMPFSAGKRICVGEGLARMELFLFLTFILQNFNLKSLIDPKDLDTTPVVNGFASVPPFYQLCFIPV

CCCCC(CC)COC(=O)c1ccc(N(C)C)cc1 (stereo not drawn)
inactive: outcome [1] | outcome [2] | caspase-3 activation [3] 1.94% | outcome [4] | outcome [5] | outcome [6] | outcome [7] | outcome [8] | Potency [9] | outcome [10] | outcome [11] | outcome [12] | outcome [13]

COc1ccc(CN(CCN(C)C)c2ncccn2)cc1
inactive: Potency [14]

Oc1ccc(Cl)cc1Cc1cc(Cl)ccc1O
inactive: outcome [4] | outcome [5] | outcome [6] | outcome [7] | outcome [8] | Potency [9] | outcome [11] | outcome [12] | outcome [13]
active: caspase-3 activation [3] 86%

NC(N)=NCc1cccc(I)c1
inactive: outcome [15] | outcome [16]

NS(=O)(=O)Cc1noc2ccccc12
inactive: outcome [15] | outcome [17]

CCOc1ccc(NC(C)=O)cc1
inactive: outcome [1] | outcome [2] | caspase-3 activation [3] -0.173% | outcome [4] | outcome [5] | outcome [6] | outcome [7] | outcome [8] | Potency [9] | outcome [10] | outcome [11] | outcome [12] | outcome [13]

COc1cc(C(=O)NCc2ccc(OCCN(C)C)cc2)cc(OC)c1OC
inactive: outcome [18]

Oc1c(Cl)cc(Cl)c(Cl)c1Cc1c(O)c(Cl)cc(Cl)c1Cl
inactive: outcome [1] | outcome [2] | outcome [4] | outcome [5] | outcome [6] | outcome [7] | outcome [8] | Potency [9] | outcome [10] | outcome [11] | outcome [12] | outcome [13]

NC(=O)c1ccccc1O
inactive: outcome [1] | outcome [2] | caspase-3 activation [3] -0.838% | outcome [4] | outcome [5] | outcome [6] | outcome [7] | outcome [8] | Potency [9] | outcome [10] | outcome [11] | outcome [12] | outcome [13] | Potency [14]

CN(C)CCC[C@@]1(c2ccc(F)cc2)OCc2cc(C#N)ccc21
active: Potency [18] 3.16 µM | Potency [19] 3.16 µM
inactive: outcome [15] | Potency [14] | outcome [17]
